In PubChem BioAssay AID1259418 (Broad Institute, 2018):
In all, about 3,400 compounds went through this assay and about 840 (25%) were called active. About 11% were inconclusive and are not listed.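 The calls were made as follows: active = fitted half-maximal concentration of signal decrease at or below twice the sample's top tested concentration; inconclusive = flat curve between -70 and -30 percent, or poor fit; inactive = flat within 30 percent, signal rise, or potency above limit.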 Not all results are given here. Results with a measured potency or affinity are listed apart.

Assay: inhibitors of Toxoplasma growth in IFN-γ-primed HeLa – cell-based, ME49Luc, luciferase, 72 h, dose response (AID 1259418)
Conditions: T. gondii ME49Luc in IFN-y HeLa, stronger effect = lower value, -100% = high-dose IFN-γ control wells; at 19.5 µM unless noted
With `CCc1ccc(-c2noc(-c3nnn(Cc4nc(-c5ccccc5OC)oc4C)c3C)n2)cc1` the max activity was 11.7% [at 1.35 µM] (inactive). For `Cc1cccc(OCC(=O)N2CCC[C@@H]2C(=O)NCCc2csc(-c3ccccc3)n2)c1`, the max activity was 9.84% [at 2.6 µM] (inactive). In the case of `O=C(Cc1cccnc1)N1CC(=O)N2[C@@H](CO)[C@H](c3ccc(C#CC4CCCCC4)cc3)[C@@H]2C1`, the max activity was 14.3% [at 10 µM] (inactive). With `COCC(=O)N1CC(=O)N2[C@H](CO)[C@@H](c3ccc(C#CC4CC4)cc3)[C@@H]2C1` the max activity was 39.9% (inactive). In the case of `COCC(=O)N1CC(=O)N2[C@H](CO)[C@H](c3ccc(C#CC4CC4)cc3)[C@@H]2C1`, the max activity was 43.4% (inactive). For `Cc1ccc(-c2noc(-c3nnn(Cc4nc(-c5ccccc5)oc4C)c3C)n2)cc1C`, the max activity was 6.16% (inactive). With `O=C(Cc1cccs1)N1CCC2(CC1)Nc1cc(F)ccc1-n1cccc12` the max activity was 7.4% [at 2.6 µM] (inactive). In the case of `Cc1cccc(S(=O)(=O)N2CCC(C(=O)NCCc3csc(C)n3)CC2)c1`, the max activity was -8.91% (inactive). For `COc1ccccc1-c1nc(Cn2nnc(-c3nc(-c4cccc(OC)c4OC)no3)c2C)c(C)o1`, the max activity was -11.2% (inactive). In the case of `Cc1ccc(-c2noc(-c3nnn(Cc4nc(-c5ccccc5)oc4C)c3C)n2)cc1`, the max activity was 8.04% (inactive). With `O=C(Nc1ccc(-c2nc(-c3ccccc3)co2)cc1)Nc1ccc(F)c(Cl)c1` the max activity was 15.9% (inactive). For `CC(C)CNC(=O)C1Cn2ccnc2C2(CCN(c3ncccn3)CC2)O1` (centres undefined), the max activity was 47.8% (inactive). In the case of `Cc1cccc(-c2nc(Cn3nnc(-c4nc(-c5cccc(Br)c5)no4)c3C)c(C)o2)c1`, the max activity was 7% [at 0.68 µM] (inactive). For `COCCNC1=NCCNC12CCN(S(=O)(=O)c1ccc(C(C)C)cc1)CC2`, the max activity was -6.8% [at 1.35 µM] (inactive). In the case of `CC(C)c1ccc(S(=O)(=O)N2CCC3(CC2)NCCN=C3NCc2ccc(F)cc2)cc1`, the max activity was -13.4% [at 10 µM] (inactive). In the case of `COc1ccccc1CCC(=O)Nc1ccc2c(c1)CCC(=O)N2C`, the max activity was -10.7% [at 0.16 µM] (inactive). In the case of `O=C1CCc2cc(NC(=O)c3cncc(Br)c3)ccc2N1`, the max activity was 4.53% [at 0.68 µM] (inactive). In the case of `Cc1cccc(NC(=O)Nc2ccc(-c3nc(-c4cc(C)ccc4C)co3)cc2)c1`, the max activity was 6.67% (inactive). In the case of `CC(C)CC#Cc1ccc([C@@H]2[C@H]3CN(C(=O)Nc4cc(F)ccc4F)CC(=O)N3[C@H]2CO)cc1`, the max activity was 2.95% [at 0.16 µM] (inactive). With `Cc1oc(-c2ccccc2)nc1Cn1nnc(-c2nc(-c3cccc(C(F)(F)F)c3)no2)c1C` the max activity was -10.4% [at 0.35 µM] (inactive). With `CCC(C(=O)N1CCC2(CC1)Nc1cc(OC)ccc1-n1cccc12)c1ccccc1` (centres undefined) the max activity was 9.09% [at 0.35 µM] (inactive). In the case of `COc1ccccc1CNC(=O)CCC1N=C2c3ccccc3N=C(SCc3ccc(C)cc3)N2C1=O` (centres undefined), the max activity was 16.9% [at 0.16 µM] (inactive). In the case of `O=C(CC1N=C2c3ccccc3N=C(SCc3cccc(F)c3)N2C1=O)NCc1ccc(F)cc1` (centres undefined), the max activity was 31.4% [at 2.6 µM] (inactive). For `N#CCSC1=Nc2ccccc2C2=NC(CCC(=O)NCCc3ccccc3)C(=O)N12` (centres undefined), the max activity was 23.8% [at 0.16 µM] (inactive). For `O=C(CC1N=C2c3ccccc3N=C(SCc3ccc(F)cc3)N2C1=O)NCc1ccccc1` (centres undefined), the max activity was 12.9% [at 10 µM] (inactive). With `O=C(CCC1N=C2c3ccccc3N=C(SCc3cccc(F)c3)N2C1=O)NCCc1ccccc1` (centres undefined) the max activity was 28.7% (inactive). For `CCOC(=O)CSC1=Nc2ccccc2C2=NC(CCC(=O)NCCc3ccccc3)C(=O)N12` (centres undefined), the max activity was 12.5% (inactive). With `CN(C)Cc1noc2c1CN(Cc1nccn1C)CC2` the max activity was 50.1% (inactive). In the case of `COc1cc(NC(=O)CN2CCC3(CC2)N=C(c2cccc(C)c2)C(=O)N3)cc(OC)c1`, the max activity was -9.06% [at 2.6 µM] (inactive). With `Cc1ccc(-c2nc(Cn3nnc(-c4nc(-c5ccc6c(c5)OCO6)no4)c3C)c(C)o2)cc1` the max activity was 17.5% [at 0.68 µM] (inactive). For `COc1cc(OC)cc(C(=O)N2CCC3(CC2)Nc2ccc(Cl)cc2-n2cccc23)c1`, the max activity was -6.3% [at 5 µM] (inactive). For `COc1ccccc1N1CCN(c2nc(-c3ccc(Cl)cc3)nc3ccccc23)CC1`, the max activity was 8.55% [at 5 µM] (inactive). With `Cc1noc(C)c1C1CCCN1C(=O)Cn1nc(C(F)(F)F)cc1C` (centres undefined) the max activity was -9.96% [at 0.35 µM] (inactive). With `COc1ccc(-c2nc(N3CCCCC3)c3ccccc3n2)cc1` the max activity was 24.4% (inactive). In the case of `COc1ccc(-c2nc(N3CCN(c4ccccc4)CC3)c3ccccc3n2)cc1`, the max activity was 18.5% (inactive). In the case of `COc1ccc(-c2nc(N3CCCCCC3)c3ccccc3n2)cc1`, the max activity was 11.2% [at 0.16 µM] (inactive). With `COc1ccc(-c2nc(N3CCC(N4CCCCC4)CC3)c3ccccc3n2)cc1` the max activity was -13.2% [at 10 µM] (inactive). For `COc1ccc(-c2nc(N3CCN(Cc4ccccc4)CC3)c3ccccc3n2)cc1`, the max activity was 20.1% (inactive). In the case of `COc1ccc(-c2nc(N3CCCC3)c3ccccc3n2)cc1`, the max activity was -15.5% [at 2.6 µM] (inactive). With `Clc1ccc(-c2nc(N3CCC4(CC3)OCCO4)c3ccccc3n2)cc1` the max activity was -8.6% [at 10 µM] (inactive). In the case of `COc1ccc(-c2nc(N3CCN(c4ccc(OC)cc4)CC3)c3ccccc3n2)cc1`, the max activity was 51.6% (inactive). For `CCc1ccc(C(=O)N2CCC3(CC2)Nc2cc(OC)ccc2-n2cccc23)cc1`, the max activity was 8.15% [at 0.68 µM] (inactive). In the case of `CC(=O)N1CCC(N(C)Cc2cc(C(C)(C)C)n[nH]2)CC1`, the max activity was 35.9% (inactive). For `COc1ccc(-c2noc(-c3nnn(Cc4nc(-c5ccccc5OC)oc4C)c3C)n2)cc1`, the max activity was 15.5% [at 5 µM] (inactive). For `COc1cc(OC)cc(C(=O)N2CSC[C@@H]2C(=O)NCCc2csc(-c3ccccc3)n2)c1`, the max activity was 23.7% (inactive). With `COc1ccc(-c2nc3c(s2)CN(S(=O)(=O)c2cc(OC)ccc2OC)CC3)cc1` the max activity was 28% (inactive). In the case of `CCc1ccccc1S(=O)(=O)N1CCc2nc(-c3ccccc3)sc2C1`, the max activity was 115% [at 10 µM] (inactive). With `CCc1ccccc1S(=O)(=O)N1CCc2nc(-c3cccc(OC)c3)sc2C1` the max activity was -7.33% [at 0.35 µM] (inactive). With `COc1cccc(-c2nc3c(s2)CN(S(=O)(=O)c2cccc(C)c2)CC3)c1` the max activity was -6.22% [at 2.6 µM] (inactive). For `COc1ccc(-c2nc3c(s2)CN(S(=O)(=O)c2cccc(Cl)c2C)CC3)cc1`, the max activity was 10.3% [at 10 µM] (inactive). In the case of `COc1ccc(S(=O)(=O)N2CCc3nc(-c4cccc(OC)c4)sc3C2)cc1`, the max activity was -10.4% [at 0.16 µM] (inactive). In the case of `COc1cccc(-c2nc3c(s2)CN(S(=O)(=O)c2ccccc2Cl)CC3)c1`, the max activity was 5.54% [at 10 µM] (inactive). For `COc1cccc(-c2nc3c(s2)CN(S(=O)(=O)c2cc(C)cc(C)c2)CC3)c1`, the max activity was -33.8% [at 0.16 µM] (inactive). For `Cc1ccc(-c2nc(CSc3nc4c(c(=O)[nH]3)CN(Cc3ccc(Cl)cc3)CC4)c(C)o2)cc1`, the max activity was 23.9% (inactive). In the case of `O=C(Cn1cccc1-c1nc(-c2ccc(Cl)cc2)cs1)N1CCC2(CC1)OCCO2`, the max activity was -6.36% [at 10 µM] (inactive). In the case of `O=C1CCc2cc(S(=O)(=O)N3CCN(c4ccc(F)cc4)CC3)cc3c2N1CCC3`, the max activity was 10.7% [at 2.6 µM] (inactive). For `CCOC(=O)c1cccc(NC(=O)Nc2ccc(-c3nc(-c4ccc(C)cc4)co3)cc2)c1`, the max activity was 67.3% (inactive). With `COc1ccc(-c2nc3c(s2)CN(C(=O)Nc2ccc(Br)cc2)CC3)cc1` the max activity was 26.4% [at 10 µM] (inactive). For `Cc1nc(-c2ccccc2)sc1C(=O)Nc1ccc(-n2c(C)nc3ccccc3c2=O)cc1`, the max activity was -25.8% (inactive). For `CC1CCN(C(=O)c2ccc(-c3csc(C4CC4)n3)cc2)CC1`, the max activity was 6.7% (inactive). With `CCN1C(=O)CCc2cc(NC(=O)Cc3c(F)cccc3Cl)ccc21` the max activity was 7.81% (inactive). For `O=C(Nc1ccc(-c2nc(-c3ccccc3)co2)cc1)c1ccc(Br)o1`, the max activity was 25.6% (inactive). For `Cc1ccc2c(c1C)-n1cccc1C1(CCN(C(=O)c3cccs3)CC1)N2`, the max activity was -15.1% [at 5 µM] (inactive). With `COc1ccc(-c2nc(N3CCC(C)CC3)c3ccccc3n2)cc1` the max activity was 21.8% (inactive). With `COc1ccc(OCC(=O)N2CCC[C@@H]2C(=O)NCCc2csc(-c3ccccc3)n2)cc1` the max activity was 10.2% [at 0.16 µM] (inactive). With `COc1ccc(-c2nc(NCCCN3CCN(c4ccc(F)cc4)CC3)c3ccccc3n2)cc1` the max activity was -17.2% [at 0.35 µM] (inactive). For `COc1ccc(-c2nc(NCCN3CCN(c4ccc(OC)cc4)CC3)c3ccccc3n2)cc1`, the max activity was 15.4% [at 0.16 µM] (inactive). In the case of `CCCN1CCN(CCCNc2nc(-c3ccc(Cl)cc3)nc3ccccc23)CC1`, the max activity was -50.1% [at 1.35 µM] (inactive). With `COc1ccc(N2CCN(CCNc3nc(-c4ccc(Cl)cc4)nc4ccccc34)CC2)cc1` the max activity was 22% [at 0.68 µM] (inactive). In the case of `COc1ccc(-c2nc(NCCCN3CCCC3)c3ccccc3n2)cc1`, the max activity was 15.7% (inactive). For `COc1ccc(-c2nc(NCCCN3CCN(c4cc(C)ccc4C)CC3)c3ccccc3n2)cc1`, the max activity was 21.7% (inactive). For `O=C(NCCc1csc(-c2ccccc2)n1)[C@H]1CCCN1C(=O)c1cccc(Cl)c1`, the max activity was -10.8% [at 0.35 µM] (inactive). In the case of `Cc1cccc(-c2nc(Cn3nnc(-c4nc(-c5cccc(F)c5)no4)c3C)c(C)o2)c1`, the max activity was -7.79% [at 1.35 µM] (inactive). For `COc1ccccc1-c1nc(Cn2nnc(-c3nc(-c4ccccc4C)no3)c2C)c(C)o1`, the max activity was 11.1% [at 0.16 µM] (inactive).
